A short description of test [1]: EMT-state selective cytotoxicity in co-culture – imaging, PC-3E GFP, TEM4-18 mCherry, primary screen (AID 1345086;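 active = compounds killing one labelled cell type while sparing the other, by normalised counts and ratio limits, not self-fluorescent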;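 as to all read-outs here: cells exposed to compound for 72 h before imaging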;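 as to red/green cell ratio (normalised): normalised mesenchymal count divided by normalised epithelial count so high means epithelial killing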). Conditions: PC-3E GFP / TEM4-18 mCherry co-culture, imaging cell counts, at 1 µM; for red/green cell ratio (normalised): actives lie on both sides, counts scaled to control wells, 1 = unselective.
A short description of test [2]: viability loss with induced miR-34 in A549 – imaging, A549 dox-inducible miR-34, nuclei and caspase counts, primary screen (AID 1347080). To be noted: A549 miR-34 inducible, Hoechst nuclei count, 48 h.
Test [3] in a line: compounds altering circadian rhythm period length – cell-based, LOPAC library, luminescence reporter (AID 2774; call rule not given here;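 also: values are relative to mean of DMSO wells on each plate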). To be noted: circadian reporter cells, at 7 µM, actives lie on both sides.
Test [4] can be described thus: P. berghei load reduction in hepatocytes – cell-based, HepG2, luciferase luminescence, HepG2 viability, primary screen (AID 624349; in the data active = parasite load remaining mostly below about 12%, no sharp cut-off; inactive = mostly above about 10%;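 also: 100% = mean of DMSO negative control wells on the same plate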). To be noted: P. berghei liver stage in HepG2, luciferase luminescence, concentration not given here; parasite load remaining: stronger effect = lower value; viability: measured here: HepG2 viability without parasites.
Test [5] concerns Hepatitis C virus NS3 helicase. The experiment in a line: blockers of NS3h binding to ssDNA – biochemical, fluorescence polarization, LOPAC1280 library, primary screen (AID 687035; in the data active = inhibition above about 37%). Conditions: Purified HCV NS3 helicase, Cy5-dT15 ssDNA binding fluorescence polarization; stronger effect = higher value; concentration not given here. Background: Polarisation of emitted light reports the rotation of a fluorescent probe.

A short description of test [6]: compounds altering Cy5-DNA-NS3h complex signal – biochemical, LOPAC1280, artefact control for HCV NS3 helicase inhibitor project (AID 687037; call rule not given here). Conditions: Cy5-DNA-NS3h complex fluorescence interference counterscreen.
A short description of test [7]: blockers of cellular phospholipid synthesis – cell-based, LOPAC library, screen 4, primary screen (AID 1347384; call rule not given here). To be noted: animal cells, phospholipid biosynthesis inhibition screen; at 10 µM.
The nature of test [8]: MELAS cybrid and Rieske KO viability enhancers – cell-based, MELAS cybrids, Rieske KO mouse fibroblasts, CellTiter-Glo, primary screen (AID 1508586;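 active = mean z-score across replicates of 1.96 or higher in either the MELAS or the Rieske mutant cell line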;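 also: z relative to plate mean and SD of compound and empty wells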). To be noted: low glucose.
For test [9], the target named is NAD(+) hydrolase SARM1 (Homo sapiens) (UniProt Q6SZW1). Nature of the test: blocking NAD cleavage by SARM1 SAM-TIR – cell lysate, NAD-Glo luminescence (AID 1508614;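 active = compound whose remaining NAD level is above about 45 nM, limit read from the data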;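 also: higher remaining NAD means stronger inhibition of SARM1 NADase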). To be noted: SAM-TIR HEK293T lysate NADase, at 1 µM, stronger effect = higher value.
Chain of NAD(+) hydrolase SARM1 (Homo sapiens) (Q6SZW1 whole entry, looked up, the tested form may be a part): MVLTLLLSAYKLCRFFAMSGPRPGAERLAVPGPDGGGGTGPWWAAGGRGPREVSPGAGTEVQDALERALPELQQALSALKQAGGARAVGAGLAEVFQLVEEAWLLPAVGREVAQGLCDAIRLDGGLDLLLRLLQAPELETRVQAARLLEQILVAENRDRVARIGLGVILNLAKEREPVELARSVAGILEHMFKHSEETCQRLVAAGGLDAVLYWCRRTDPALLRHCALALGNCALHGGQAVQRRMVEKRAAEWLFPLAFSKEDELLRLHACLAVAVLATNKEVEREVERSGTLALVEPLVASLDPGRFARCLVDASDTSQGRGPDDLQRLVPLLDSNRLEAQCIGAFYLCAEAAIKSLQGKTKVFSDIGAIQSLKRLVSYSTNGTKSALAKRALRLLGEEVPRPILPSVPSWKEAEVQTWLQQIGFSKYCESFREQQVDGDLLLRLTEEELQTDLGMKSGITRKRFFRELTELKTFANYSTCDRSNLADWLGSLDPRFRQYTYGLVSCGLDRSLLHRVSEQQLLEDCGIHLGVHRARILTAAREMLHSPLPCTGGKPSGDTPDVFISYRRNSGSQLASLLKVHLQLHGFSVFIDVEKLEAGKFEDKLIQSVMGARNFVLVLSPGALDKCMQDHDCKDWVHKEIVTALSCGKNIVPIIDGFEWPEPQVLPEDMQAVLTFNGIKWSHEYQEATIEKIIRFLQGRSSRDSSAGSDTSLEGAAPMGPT
Test [10] concerns the target Mitogen-activated protein kinase 7 (Homo sapiens) (UniProt Q13164). Nature of the test: Gal4-ERK5 driven luciferase induction – cell-based, HTS, primary screen (AID 1508626;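 active = luciferase signal above three times the same-plate solvent-only control wells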;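 also: luciferase driven by Gal4-ERK5 fusion binding five Gal4 sites before minimal TATA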). To be noted: HeLa Gal4-ERK5 transactivation, 18 h, at 5 µM, stronger effect = higher value.
A short description of test [11]: galactose survival enhancers in mitochondrial complex I cybrids – cell-based, galactose medium, ATP luminescence, primary screen (AID 1645843;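 active = z-score of at least 1.8 in each of two replicates, scored against plate mean and spread of sample wells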;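 also: positive z means more ATP and so rescue of galactose-driven cybrid death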). Conditions: complex I mutant cybrid cells, 72 h, stronger effect = higher value.
[12] abbreviates: measured here: epithelial PC-3E GFP cell survival.
[13] abbreviates: measured here: mesenchymal TEM4-18 mCherry cell survival.
[14] abbreviates: stronger effect = lower value, cell number ratio, induced over uninduced.
Where [15] appears, read: measured here: relative caspase fold change +Dox/-Dox.
The mark [16] stands for this setting: measured here: total cells with miR-34 induction, stronger effect = lower value.
The mark [17] stands for this setting: measured here: total cells without miR-34 induction.
Where [18] appears, read: MELAS cybrid survival, CellTiter-Glo 48 h, stronger effect = higher value.
The mark [19] stands for this setting: Rieske KO mouse fibroblast survival, CellTiter-Glo 72 h.

“And” between values parts separate entries of the source, which are not always exact repeats. Equal values may be shown once. The source made the active and inactive calls.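 The calls were made as follows, unless noted: active = compounds whose cell count with miR-34 switched on is under 0.7 times the count with it off; inactive = the rest.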

Chain of Mitogen-activated protein kinase 7 (Homo sapiens) (Q13164 whole entry, looked up, the tested form may be a part): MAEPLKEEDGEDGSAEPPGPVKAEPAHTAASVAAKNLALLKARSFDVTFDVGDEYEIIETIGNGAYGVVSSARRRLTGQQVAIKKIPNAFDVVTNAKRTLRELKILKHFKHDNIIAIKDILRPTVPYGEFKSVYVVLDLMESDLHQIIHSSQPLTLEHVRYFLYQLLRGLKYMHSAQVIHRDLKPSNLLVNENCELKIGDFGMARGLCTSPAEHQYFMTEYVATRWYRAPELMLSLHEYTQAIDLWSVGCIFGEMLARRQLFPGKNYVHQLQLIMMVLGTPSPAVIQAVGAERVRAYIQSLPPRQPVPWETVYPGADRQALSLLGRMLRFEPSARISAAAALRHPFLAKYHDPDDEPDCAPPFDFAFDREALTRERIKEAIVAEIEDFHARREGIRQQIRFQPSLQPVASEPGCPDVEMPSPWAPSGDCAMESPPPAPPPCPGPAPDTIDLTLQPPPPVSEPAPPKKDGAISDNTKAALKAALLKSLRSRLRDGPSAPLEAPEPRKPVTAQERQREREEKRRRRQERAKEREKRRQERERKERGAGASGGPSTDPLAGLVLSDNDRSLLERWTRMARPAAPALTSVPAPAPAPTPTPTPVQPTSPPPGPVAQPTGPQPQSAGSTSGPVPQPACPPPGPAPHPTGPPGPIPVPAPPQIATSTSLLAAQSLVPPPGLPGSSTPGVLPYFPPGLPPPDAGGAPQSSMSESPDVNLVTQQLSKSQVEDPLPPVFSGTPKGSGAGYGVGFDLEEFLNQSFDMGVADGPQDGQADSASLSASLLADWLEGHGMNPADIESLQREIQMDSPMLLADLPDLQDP

Consider `CC1(C)O[C@@H]2CC3C4CCC5=CC(=O)C=C[C@]5(C)C4[C@@H](O)C[C@]3(C)[C@]2(C(=O)CO)O1` (stereo not given in full), for which the red/green cell ratio (normalised) in test [1] was 0.93 (inactive). The normalised cell number amounted to 1.22 in test [1] (setting [12]) and 1.14 in test [1] (setting [13]). Further, the fold change in test [2] (setting [14]) is 0.861 (inactive); in [2] (setting [15]), 1.01. Moreover, the cell count in test [2] (setting [16]) stood at 5940; in test [2] (setting [17]) it was 6900.
By viability is commonly meant a read-out of living cells in per cent, often relative to untreated cells. The inhibition is the relative decrease from the control value, in per cent. Regarding `CC(=O)c1ccc(S(=O)(=O)NC(=O)NC2CCCCC2)cc1`, in test [3], the period change was -0.09 h (inactive). Further, the parasite load remaining in test [4] is 38.7% (inactive) and 91.1% (inactive) and 69.3% (inactive). Besides, the viability in test [4] was 49.8% and 90.7% and 105%. Moreover, the inhibition in [5] was -2% (inactive). Also, the fluorescence ratio (interference) in [6] is 1 (inactive). Further, in [1], the red/green cell ratio (normalised) was 0.86 (inactive). The normalised cell number in test [1] (setting [12]) was 0.99; in test [1] (setting [13]) it was 0.85. Also, the fold change was 1.04 (inactive) and 0.892 (inactive) and 0.85 (inactive) in test [2] (setting [14]); 2.43 and 1.31 and 5.06 in [2] (setting [15]). Further, the cell count was 10800 and 8720 and 11600 in test [2] (setting [16]); 10400 and 9780 and 13600 in test [2] (setting [17]). Also, the compound was called inactive in test [7]. The figures for the z-score in test [8] (setting [18]), in test [8] (setting [19]) and in test [11] were 0.0376 (inactive), -0.115 and 0.71 (inactive), respectively. Further, the remaining NAD in test [9] was 10 nM (inactive). The luciferase signal in test [10] is 44 AU (inactive).
For the compound `CN1C2CCCC1CC(NC(=O)c1nn(C)c3ccccc13)C2` (stereo not given), the fluorescence ratio (interference) in test [6] was 1 (inactive). For the same compound, the red/green cell ratio (normalised) in test [1] was 0.96 (inactive). For the same compound, the normalised cell number in test [1] (setting [12]) was found to be 0.99; in test [1] (setting [13]), 0.95. Further, the fold change in [2] (setting [14]) was 0.966 (inactive) and 0.87 (inactive); in [2] (setting [15]), 1.65 and 2.43. Also, the cell count in test [2] (setting [16]) was 10200 and 8870; in test [2] (setting [17]), 10600 and 10200. Besides, the result in test [7] was inactive. Moreover, the z-score in [11] was -0.44 (inactive) and 0.15 (inactive).
For `N=C(N)SCCN`, the period change in test [3] was -0.04 h (inactive). In [5], the inhibition is -3% (inactive). For the same compound, in test [6], the fluorescence ratio (interference) is 1 (inactive). For the same compound, the red/green cell ratio (normalised) in test [1] is 0.88 (inactive). Moreover, the normalised cell number amounted to 1.12 in test [1] (setting [12]) and 0.98 in test [1] (setting [13]). The fold change in test [2] (setting [14]) is 0.958 (inactive) and 1.11 (inactive); in [2] (setting [15]), 2.51 and 0.757. The cell count in test [2] (setting [16]) was 9240 and 6110; in test [2] (setting [17]) it was 9640 and 5490. Further, in test [7], the outcome was inactive. For the same compound, the luciferase signal in test [10] is 96 AU (inactive). Also, the z-score in test [11] was -0.855 (inactive).
Regarding `O=C(O)[C@H]1/C(=C/CO)O[C@@H]2CC(=O)N21`, the parasite load remaining in test [4] is 50.6% (inactive). The viability in test [4] was 103%. Further, the red/green cell ratio (normalised) in test [1] is 1.31 (inactive). Further, the normalised cell number in test [1] (setting [12]) turned out to be 0.86; in test [1] (setting [13]) it was 1.13. Also, the values for the fold change in [2] (setting [14]) and in test [2] (setting [15]) were 0.901 (inactive) and 3.53, respectively. Also, the results for the cell count in test [2] (setting [16]) and in test [2] (setting [17]) were 11900 and 13200, respectively. Moreover, the z-score is -0.304 (inactive) in [8] (setting [18]) and -1.19 in test [8] (setting [19]). In addition, the remaining NAD in test [9] is 10 nM (inactive). For the same compound, the luciferase signal in test [10] was 76 AU (inactive).
For the compound `CC(=O)Oc1cccc(C)c1`, the red/green cell ratio (normalised) in [1] was 1.03 (inactive). Moreover, the normalised cell number in test [1] (setting [12]) was 0.86; in test [1] (setting [13]) it was 0.89. For the same compound, the fold change was 0.912 (inactive) in test [2] (setting [14]) and 1.13 in test [2] (setting [15]). Besides, the cell count in test [2] (setting [16]) came out at 8300; in test [2] (setting [17]), 9090. Also, in test [9], the remaining NAD was 10 nM (inactive).
On to `COc1cc(-c2ccc(N=Nc3ccc4c(S(=O)(=O)O)cc(S(=O)(=O)O)c(N)c4c3O)c(OC)c2)ccc1N=Nc1ccc2c(S(=O)(=O)O)cc(S(=O)(=O)O)c(N)c2c1O`, for which, in [4], the parasite load remaining was 77.2% (inactive) and 55.6% (inactive). Moreover, in test [4], the viability is 74.5% and 64.2%. The red/green cell ratio (normalised) in test [1] was 1.11 (inactive). The normalised cell number in test [1] (setting [12]) was 1.16; in test [1] (setting [13]) it was 1.29. Besides, the fold change was 0.857 (inactive) in test [2] (setting [14]) and 0.848 in test [2] (setting [15]). The results for the cell count in [2] (setting [16]) and in test [2] (setting [17]) were 8930 and 10400, respectively. In addition, the z-score in test [8] (setting [18]) is -1.41 (inactive); in test [8] (setting [19]), -1.32.

These data come from PubChem BioAssay.
